# Test results: paper PMC7862700, “An all-to-all approach to the identification of sequence-specific readers for epigenetic DNA modifications on cytosine”
# Legend:
# Test in all cases: DAPPL (digital affinity profiling via proximity ligation, sequencing); 10 mM Tris-HCl pH 7.5, 50 mM NaCl, 1 mM DTT, 4% glycerol, room temperature, 30 min; GST-TFs on glutathione beads, 16-mer random dsDNA library, 0.1% formaldehyde crosslink after washing; high values mean tight binding
# FLI1 = biological target: T1, FLI1 (Homo sapiens, UniProt Q01543 1-452); conditions: protein: recombinant; tags: N-terminal GST; dsDNA, one strand shown
# T1 sequence: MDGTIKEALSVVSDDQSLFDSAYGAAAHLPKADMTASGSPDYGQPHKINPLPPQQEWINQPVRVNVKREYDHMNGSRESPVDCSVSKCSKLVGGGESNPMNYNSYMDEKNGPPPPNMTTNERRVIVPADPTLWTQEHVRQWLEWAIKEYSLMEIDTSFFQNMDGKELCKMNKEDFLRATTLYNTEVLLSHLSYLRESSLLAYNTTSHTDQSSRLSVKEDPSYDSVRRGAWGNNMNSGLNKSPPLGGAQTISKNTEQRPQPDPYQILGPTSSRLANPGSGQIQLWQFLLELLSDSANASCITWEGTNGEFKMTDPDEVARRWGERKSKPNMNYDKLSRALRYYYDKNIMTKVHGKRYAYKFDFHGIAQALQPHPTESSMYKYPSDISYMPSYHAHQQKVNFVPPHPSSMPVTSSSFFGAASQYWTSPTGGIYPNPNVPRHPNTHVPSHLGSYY
# Outline: (§1)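 After expression in yeast as GST fusions, human transcription factors were bound to glutathione beads, DNA-barcoded and mixed with a tag-only sample. The pools were incubated with 200 nmole of a 16-mer random double-stranded DNA library in Tris/NaCl/DTT/glycerol buffer (30 min, room temperature), washed and crosslinked with 0.1% formaldehyde. Proximity ligation with BsaI/T4 ligase ran for 1 h at 37 °C, before PCR amplification and sequencing on an Illumina NextSeq500. Binding signal is a hexamer's read frequency for a factor divided by its frequency for the tag-only sample.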
# ELK1 = biological target: T2, ELK1 (Homo sapiens, UniProt P19419 1-428); conditions: protein: recombinant; tags: N-terminal GST; dsDNA, one strand shown
# T2 sequence: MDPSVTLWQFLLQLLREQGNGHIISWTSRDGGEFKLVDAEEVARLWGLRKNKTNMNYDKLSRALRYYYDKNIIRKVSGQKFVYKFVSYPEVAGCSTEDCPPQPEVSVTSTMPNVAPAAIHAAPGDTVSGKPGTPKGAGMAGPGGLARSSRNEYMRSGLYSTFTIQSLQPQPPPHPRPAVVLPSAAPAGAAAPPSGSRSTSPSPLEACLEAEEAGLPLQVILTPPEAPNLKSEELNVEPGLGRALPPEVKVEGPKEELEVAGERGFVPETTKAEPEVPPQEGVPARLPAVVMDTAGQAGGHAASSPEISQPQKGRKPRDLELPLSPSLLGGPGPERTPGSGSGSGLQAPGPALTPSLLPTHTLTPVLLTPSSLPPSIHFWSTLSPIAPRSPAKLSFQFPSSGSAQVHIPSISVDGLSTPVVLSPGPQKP
# Outline: as §1
# GABPA = biological target: T3, GABPA (Homo sapiens, UniProt Q06546 1-454); conditions: protein: recombinant; tags: N-terminal GST; dsDNA, one strand shown
# T3 sequence: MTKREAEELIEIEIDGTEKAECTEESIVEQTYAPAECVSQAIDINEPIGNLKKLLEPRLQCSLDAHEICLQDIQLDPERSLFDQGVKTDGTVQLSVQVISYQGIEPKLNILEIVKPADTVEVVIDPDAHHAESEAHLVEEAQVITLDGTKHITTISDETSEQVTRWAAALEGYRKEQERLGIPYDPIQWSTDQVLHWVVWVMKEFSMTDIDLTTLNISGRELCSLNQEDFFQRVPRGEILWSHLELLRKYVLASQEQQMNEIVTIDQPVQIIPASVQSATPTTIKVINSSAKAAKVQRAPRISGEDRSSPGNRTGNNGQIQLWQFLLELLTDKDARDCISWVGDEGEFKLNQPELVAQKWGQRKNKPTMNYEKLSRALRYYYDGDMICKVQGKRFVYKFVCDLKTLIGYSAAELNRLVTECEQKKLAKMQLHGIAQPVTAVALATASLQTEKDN
# Outline: as §1
# ERG = biological target: T4, ERG (Homo sapiens, UniProt P11308 1-479); conditions: protein: recombinant; tags: N-terminal GST; dsDNA, one strand shown
# T4 sequence: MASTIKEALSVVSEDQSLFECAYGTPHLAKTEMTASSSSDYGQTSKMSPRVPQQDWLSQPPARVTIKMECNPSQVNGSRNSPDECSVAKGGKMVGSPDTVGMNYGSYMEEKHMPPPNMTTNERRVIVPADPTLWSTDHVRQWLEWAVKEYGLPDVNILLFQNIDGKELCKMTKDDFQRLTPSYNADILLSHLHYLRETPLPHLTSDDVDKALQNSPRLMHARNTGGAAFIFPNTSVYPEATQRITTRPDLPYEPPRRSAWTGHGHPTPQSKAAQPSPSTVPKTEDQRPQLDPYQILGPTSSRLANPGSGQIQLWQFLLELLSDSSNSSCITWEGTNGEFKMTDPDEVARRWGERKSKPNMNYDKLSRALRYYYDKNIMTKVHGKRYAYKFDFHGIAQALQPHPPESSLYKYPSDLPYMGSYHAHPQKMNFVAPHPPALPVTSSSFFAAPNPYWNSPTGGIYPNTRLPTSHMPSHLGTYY
# Outline: as §1
# ELF1 = ELF1 (Homo sapiens, UniProt P32519 1-619); conditions: protein: recombinant; tags: N-terminal GST; dsDNA, one strand shown
# Outline: as §1
# EHF = biological target: T5, EHF (Homo sapiens, UniProt Q9NZC4 1-300); conditions: protein: recombinant; tags: N-terminal GST; dsDNA, one strand shown
# T5 sequence: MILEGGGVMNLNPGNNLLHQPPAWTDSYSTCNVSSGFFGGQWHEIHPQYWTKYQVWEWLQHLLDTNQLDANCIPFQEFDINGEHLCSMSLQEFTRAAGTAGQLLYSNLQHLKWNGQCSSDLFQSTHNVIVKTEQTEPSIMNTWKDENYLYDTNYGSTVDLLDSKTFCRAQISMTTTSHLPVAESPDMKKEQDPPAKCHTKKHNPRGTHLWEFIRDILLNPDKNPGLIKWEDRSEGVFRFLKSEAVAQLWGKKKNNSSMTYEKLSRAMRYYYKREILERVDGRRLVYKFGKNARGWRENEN
# Outline: as §1
# SPI1 = SPI1 (Homo sapiens, UniProt P17947 1-270); conditions: protein: recombinant; tags: N-terminal GST; dsDNA, one strand shown
# Outline: as §1
# SPIB = SPIB (Homo sapiens, UniProt Q01892 1-262); conditions: protein: recombinant; tags: N-terminal GST; dsDNA, one strand shown
# Outline: as §1
# ELK3 = biological target: T6, ELK3 (Homo sapiens, UniProt P41970 1-407); conditions: protein: recombinant; tags: N-terminal GST; dsDNA, one strand shown
# T6 sequence: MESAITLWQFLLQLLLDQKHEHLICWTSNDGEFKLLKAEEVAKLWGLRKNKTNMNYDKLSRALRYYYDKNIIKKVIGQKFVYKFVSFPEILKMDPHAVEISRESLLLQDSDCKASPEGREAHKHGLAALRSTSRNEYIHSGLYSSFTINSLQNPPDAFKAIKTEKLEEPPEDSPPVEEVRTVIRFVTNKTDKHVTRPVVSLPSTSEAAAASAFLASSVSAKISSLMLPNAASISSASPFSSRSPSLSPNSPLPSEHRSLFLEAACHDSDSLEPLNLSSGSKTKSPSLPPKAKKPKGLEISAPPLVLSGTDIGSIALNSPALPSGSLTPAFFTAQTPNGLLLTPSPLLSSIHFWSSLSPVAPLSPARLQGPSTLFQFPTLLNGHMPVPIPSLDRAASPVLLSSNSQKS
# Outline: as §1
# FEV = biological target: T7, FEV (Homo sapiens, UniProt Q99581 1-238); conditions: protein: recombinant; tags: N-terminal GST; dsDNA, one strand shown
# T7 sequence: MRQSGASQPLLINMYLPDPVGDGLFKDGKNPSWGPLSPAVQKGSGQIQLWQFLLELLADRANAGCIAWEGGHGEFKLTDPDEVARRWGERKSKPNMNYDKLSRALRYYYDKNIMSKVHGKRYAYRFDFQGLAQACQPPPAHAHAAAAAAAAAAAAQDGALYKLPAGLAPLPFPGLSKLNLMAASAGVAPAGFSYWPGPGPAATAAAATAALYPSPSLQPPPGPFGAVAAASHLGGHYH
# Outline: as §1
# ETV5 = ETV5 (Homo sapiens, UniProt P41161 1-510); conditions: protein: recombinant; tags: N-terminal GST; dsDNA, one strand shown
# Outline: as §1
# HSF1 = HSF1 (Homo sapiens, UniProt Q00613 1-529); conditions: protein: recombinant; tags: N-terminal GST; chain copies: 3; dsDNA, one strand shown
# Outline: as §1
# SPIC = biological target: T8, SPIC (Homo sapiens, UniProt Q8N5J4 1-248); conditions: protein: recombinant; tags: N-terminal GST; dsDNA, one strand shown
# T8 sequence: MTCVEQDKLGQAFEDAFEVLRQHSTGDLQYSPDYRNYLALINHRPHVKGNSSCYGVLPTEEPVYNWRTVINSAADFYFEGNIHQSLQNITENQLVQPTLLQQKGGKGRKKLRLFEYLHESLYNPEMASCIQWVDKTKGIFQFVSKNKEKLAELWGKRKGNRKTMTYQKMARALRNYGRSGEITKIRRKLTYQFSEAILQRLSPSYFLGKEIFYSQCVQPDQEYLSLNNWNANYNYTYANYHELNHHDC
# Outline: as §1
# ELF4 = ELF4 (Homo sapiens, UniProt Q99607 1-663); conditions: protein: recombinant; tags: N-terminal GST; dsDNA, one strand shown
# Outline: as §1
# ELK4 = biological target: T9, ELK4 (Homo sapiens, UniProt P28324-2 1-405); conditions: protein: recombinant; tags: N-terminal GST; dsDNA, one strand shown
# T9 sequence: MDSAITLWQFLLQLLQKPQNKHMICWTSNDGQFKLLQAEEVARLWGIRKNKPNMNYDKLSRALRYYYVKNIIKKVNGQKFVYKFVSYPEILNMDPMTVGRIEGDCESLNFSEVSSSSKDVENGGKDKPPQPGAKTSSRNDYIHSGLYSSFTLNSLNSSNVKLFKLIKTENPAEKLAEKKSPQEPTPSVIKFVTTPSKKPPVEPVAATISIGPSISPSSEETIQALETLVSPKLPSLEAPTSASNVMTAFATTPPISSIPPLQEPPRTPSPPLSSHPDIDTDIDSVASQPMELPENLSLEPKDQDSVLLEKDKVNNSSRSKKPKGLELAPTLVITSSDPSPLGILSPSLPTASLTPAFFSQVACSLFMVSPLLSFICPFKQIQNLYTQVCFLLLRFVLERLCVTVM
# Outline: as §1
# ETV2 = biological target: T10, ETV2 (Homo sapiens, UniProt O00321 1-342); conditions: protein: recombinant; tags: N-terminal GST; dsDNA, one strand shown
# T10 sequence: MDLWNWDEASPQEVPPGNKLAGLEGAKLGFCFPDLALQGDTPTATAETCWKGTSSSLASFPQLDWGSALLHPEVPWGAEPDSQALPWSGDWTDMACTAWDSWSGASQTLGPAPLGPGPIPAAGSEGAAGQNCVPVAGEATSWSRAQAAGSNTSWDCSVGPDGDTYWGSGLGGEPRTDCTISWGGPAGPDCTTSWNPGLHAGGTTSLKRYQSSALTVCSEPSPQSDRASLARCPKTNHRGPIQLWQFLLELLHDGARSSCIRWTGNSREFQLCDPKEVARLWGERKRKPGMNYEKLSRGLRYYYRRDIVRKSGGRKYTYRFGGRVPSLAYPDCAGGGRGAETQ
# Outline: as §1
# ELF3 = biological target: T11, ELF3 (Homo sapiens, UniProt P78545 1-371); conditions: protein: recombinant; tags: N-terminal GST; dsDNA, one strand shown
# T11 sequence: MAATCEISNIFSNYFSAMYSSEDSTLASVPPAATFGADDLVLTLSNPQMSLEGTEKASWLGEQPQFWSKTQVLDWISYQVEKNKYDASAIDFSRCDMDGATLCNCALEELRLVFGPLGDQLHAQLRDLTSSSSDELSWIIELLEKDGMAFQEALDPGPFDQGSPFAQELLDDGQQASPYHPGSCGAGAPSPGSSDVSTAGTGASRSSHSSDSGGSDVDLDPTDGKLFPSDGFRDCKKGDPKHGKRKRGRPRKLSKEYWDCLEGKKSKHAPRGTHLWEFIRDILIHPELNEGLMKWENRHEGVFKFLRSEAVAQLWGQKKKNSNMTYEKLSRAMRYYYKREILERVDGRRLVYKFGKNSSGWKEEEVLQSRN
# Outline: as §1
# ETV1 = ETV1 (Homo sapiens, UniProt P50549 1-477); conditions: protein: recombinant; tags: N-terminal GST; dsDNA, one strand shown
# Outline: as §1
# Chain of ETV1 (P50549 whole entry): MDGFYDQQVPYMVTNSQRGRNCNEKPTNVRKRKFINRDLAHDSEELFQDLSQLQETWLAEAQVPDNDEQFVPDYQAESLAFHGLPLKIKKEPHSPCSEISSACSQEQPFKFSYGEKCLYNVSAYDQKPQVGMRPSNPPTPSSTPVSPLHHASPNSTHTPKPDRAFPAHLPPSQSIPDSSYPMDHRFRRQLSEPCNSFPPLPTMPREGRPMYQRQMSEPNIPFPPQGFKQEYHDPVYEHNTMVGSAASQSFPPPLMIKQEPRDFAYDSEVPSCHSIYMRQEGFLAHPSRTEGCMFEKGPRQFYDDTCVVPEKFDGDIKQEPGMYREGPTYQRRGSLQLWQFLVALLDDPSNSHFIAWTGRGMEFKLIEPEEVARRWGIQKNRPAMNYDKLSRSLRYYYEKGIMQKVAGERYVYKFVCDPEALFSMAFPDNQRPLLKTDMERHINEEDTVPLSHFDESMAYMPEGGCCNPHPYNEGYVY
# Chain of ELF1 (P32519 whole entry): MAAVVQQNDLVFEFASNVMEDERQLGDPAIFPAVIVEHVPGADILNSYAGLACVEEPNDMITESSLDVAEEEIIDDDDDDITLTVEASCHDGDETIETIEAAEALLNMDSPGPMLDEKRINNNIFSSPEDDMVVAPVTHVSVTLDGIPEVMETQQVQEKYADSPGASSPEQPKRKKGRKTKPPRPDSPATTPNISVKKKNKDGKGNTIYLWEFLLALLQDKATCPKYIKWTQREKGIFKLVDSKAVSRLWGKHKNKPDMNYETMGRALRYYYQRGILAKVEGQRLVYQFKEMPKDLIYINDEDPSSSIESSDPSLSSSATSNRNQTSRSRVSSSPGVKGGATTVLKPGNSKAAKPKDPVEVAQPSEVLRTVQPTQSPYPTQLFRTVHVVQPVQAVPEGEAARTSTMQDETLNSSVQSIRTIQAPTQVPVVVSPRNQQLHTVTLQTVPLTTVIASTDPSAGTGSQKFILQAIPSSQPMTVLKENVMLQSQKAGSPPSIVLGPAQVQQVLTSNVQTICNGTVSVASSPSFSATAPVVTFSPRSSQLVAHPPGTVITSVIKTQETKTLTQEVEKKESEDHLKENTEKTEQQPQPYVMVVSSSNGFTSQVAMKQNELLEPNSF
# Chain of ELF4 (Q99607 whole entry): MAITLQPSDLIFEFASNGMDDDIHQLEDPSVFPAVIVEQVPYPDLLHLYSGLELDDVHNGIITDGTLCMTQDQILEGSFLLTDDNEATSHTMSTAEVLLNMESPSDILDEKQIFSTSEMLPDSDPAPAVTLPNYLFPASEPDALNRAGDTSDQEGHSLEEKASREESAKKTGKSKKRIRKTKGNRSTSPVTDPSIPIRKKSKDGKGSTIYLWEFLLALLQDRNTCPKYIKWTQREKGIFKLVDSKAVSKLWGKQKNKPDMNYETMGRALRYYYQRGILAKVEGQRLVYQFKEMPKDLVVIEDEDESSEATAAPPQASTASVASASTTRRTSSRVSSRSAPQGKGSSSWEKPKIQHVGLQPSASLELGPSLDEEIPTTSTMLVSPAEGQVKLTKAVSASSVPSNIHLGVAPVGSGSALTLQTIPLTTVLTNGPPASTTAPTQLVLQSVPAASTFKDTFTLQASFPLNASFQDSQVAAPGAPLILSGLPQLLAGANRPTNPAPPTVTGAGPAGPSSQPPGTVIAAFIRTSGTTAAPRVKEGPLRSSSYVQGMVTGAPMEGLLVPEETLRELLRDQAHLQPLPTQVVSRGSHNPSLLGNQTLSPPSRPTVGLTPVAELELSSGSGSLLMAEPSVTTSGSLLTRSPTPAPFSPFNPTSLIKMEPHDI
# Chain of SPIB (Q01892 whole entry): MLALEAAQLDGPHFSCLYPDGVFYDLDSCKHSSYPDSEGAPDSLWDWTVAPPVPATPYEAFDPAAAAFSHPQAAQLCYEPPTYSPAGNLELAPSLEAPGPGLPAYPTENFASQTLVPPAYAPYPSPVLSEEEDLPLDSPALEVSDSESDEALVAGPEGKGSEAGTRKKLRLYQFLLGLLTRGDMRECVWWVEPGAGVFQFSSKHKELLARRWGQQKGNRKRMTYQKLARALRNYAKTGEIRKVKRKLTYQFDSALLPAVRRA
# Chain of ETV5 (P41161 whole entry): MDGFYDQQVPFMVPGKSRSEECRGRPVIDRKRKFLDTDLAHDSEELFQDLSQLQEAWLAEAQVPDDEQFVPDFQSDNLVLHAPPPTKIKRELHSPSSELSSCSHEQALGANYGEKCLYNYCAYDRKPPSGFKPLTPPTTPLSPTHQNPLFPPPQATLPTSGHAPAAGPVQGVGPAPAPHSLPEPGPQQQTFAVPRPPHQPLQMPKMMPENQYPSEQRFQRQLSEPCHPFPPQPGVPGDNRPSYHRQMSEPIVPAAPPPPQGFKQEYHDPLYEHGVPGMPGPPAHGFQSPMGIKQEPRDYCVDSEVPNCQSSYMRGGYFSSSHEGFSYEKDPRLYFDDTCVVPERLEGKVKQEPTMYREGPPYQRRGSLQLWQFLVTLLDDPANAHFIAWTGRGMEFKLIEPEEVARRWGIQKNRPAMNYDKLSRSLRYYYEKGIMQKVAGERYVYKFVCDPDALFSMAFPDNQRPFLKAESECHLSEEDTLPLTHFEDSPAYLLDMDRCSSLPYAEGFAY
# Chain of HSF1 (Q00613 whole entry): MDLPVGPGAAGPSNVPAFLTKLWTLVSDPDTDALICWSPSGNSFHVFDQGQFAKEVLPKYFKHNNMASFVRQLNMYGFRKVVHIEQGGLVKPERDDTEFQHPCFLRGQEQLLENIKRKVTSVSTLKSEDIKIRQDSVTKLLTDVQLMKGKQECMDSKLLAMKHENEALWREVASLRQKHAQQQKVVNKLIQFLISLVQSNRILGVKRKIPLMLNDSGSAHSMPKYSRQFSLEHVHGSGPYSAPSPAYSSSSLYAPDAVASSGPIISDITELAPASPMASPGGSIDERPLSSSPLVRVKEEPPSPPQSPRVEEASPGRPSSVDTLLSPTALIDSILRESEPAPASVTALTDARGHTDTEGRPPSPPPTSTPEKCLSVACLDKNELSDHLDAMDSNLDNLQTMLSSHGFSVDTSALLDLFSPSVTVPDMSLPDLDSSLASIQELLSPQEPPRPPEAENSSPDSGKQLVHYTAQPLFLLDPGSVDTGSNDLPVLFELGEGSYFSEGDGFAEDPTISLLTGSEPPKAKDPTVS
sequence,measurement,setting,value
ACTGGC,binding signal,FLI1,"1.26 fold enrichment (6-mer frequency, TF over GST control)"
same,binding signal,ELK1,"1.12 fold enrichment (6-mer frequency, TF over GST control)"
same,binding signal,GABPA,"1.22 fold enrichment (6-mer frequency, TF over GST control)"
same,binding signal,ERG,"1.11 fold enrichment (6-mer frequency, TF over GST control)"
same,binding signal,ELF1,"1.18 fold enrichment (6-mer frequency, TF over GST control)"
same,binding signal,EHF,"1.1 fold enrichment (6-mer frequency, TF over GST control)"
same,binding signal,SPI1,"1.22 fold enrichment (6-mer frequency, TF over GST control)"
same,binding signal,SPIB,"1.15 fold enrichment (6-mer frequency, TF over GST control)"
same,binding signal,ELK3,"1.21 fold enrichment (6-mer frequency, TF over GST control)"
same,binding signal,FEV,"1.11 fold enrichment (6-mer frequency, TF over GST control)"
same,binding signal,ETV5,"1.11 fold enrichment (6-mer frequency, TF over GST control)"
same,binding signal,HSF1,"1.07 fold enrichment (6-mer frequency, TF over GST control)"
same,binding signal,SPIC,"1.28 fold enrichment (6-mer frequency, TF over GST control)"
same,binding signal,ELF4,"1.16 fold enrichment (6-mer frequency, TF over GST control)"
same,binding signal,ELK4,"1.25 fold enrichment (6-mer frequency, TF over GST control)"
same,binding signal,ETV2,"1.11 fold enrichment (6-mer frequency, TF over GST control)"
same,binding signal,ELF3,"1.1 fold enrichment (6-mer frequency, TF over GST control)"
same,binding signal,ETV1,"1.11 fold enrichment (6-mer frequency, TF over GST control)"
